The results in this text go back to PubChem BioAssay AID2550 (Johns Hopkins Ion Channel Center, 2010).

About 380 (0.12%) of roughly 310,000 compounds were called active.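 The calls were made as follows: active = B-score of the integrated fluorescence ratio above library mean plus 3 SD, and starting fluorescence ratio within library mean plus 5 SD; inactive = the rest.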 Shown is part of a subset that was picked to be rich in actives.

The target in the experiment is Short transient receptor potential channel 6 (Mus musculus) (UniProt Q61143). In words: mouse TRPC6 channel activators, primary screen, cell-based, HEK293, membrane potential dye (AID 2550).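 Also: higher score means more depolarization so channel activation.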 The settings on record: HEK293-TRPC6 membrane potential dye fluorescence, at 10 µM; hits give high values.
Sequence of Short transient receptor potential channel 6 (Mus musculus) (Q61143 whole entry, looked up): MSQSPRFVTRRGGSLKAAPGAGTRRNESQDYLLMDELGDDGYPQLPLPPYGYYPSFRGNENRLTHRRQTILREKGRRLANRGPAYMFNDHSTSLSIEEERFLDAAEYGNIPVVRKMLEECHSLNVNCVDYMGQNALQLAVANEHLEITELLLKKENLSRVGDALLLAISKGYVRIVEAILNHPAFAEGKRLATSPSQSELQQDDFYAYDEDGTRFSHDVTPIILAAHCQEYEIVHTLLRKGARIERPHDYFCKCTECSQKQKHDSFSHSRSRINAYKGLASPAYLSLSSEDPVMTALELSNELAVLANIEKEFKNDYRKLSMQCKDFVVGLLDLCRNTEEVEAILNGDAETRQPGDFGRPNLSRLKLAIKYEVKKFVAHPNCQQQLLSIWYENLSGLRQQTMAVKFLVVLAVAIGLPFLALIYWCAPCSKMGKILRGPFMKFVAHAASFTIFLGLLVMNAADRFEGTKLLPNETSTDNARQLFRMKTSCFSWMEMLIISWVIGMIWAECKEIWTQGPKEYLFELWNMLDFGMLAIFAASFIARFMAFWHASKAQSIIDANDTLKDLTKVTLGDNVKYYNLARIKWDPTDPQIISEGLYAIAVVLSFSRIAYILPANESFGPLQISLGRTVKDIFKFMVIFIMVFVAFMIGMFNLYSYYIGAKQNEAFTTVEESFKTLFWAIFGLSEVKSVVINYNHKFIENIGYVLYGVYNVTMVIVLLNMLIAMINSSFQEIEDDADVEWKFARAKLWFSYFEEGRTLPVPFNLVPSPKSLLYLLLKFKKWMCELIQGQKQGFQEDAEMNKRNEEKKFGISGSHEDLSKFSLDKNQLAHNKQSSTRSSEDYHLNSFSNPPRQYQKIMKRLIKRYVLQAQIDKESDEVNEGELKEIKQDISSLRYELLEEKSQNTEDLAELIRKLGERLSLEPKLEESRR
In the case of `O=C(NCCNc1ccccc1[N+](=O)[O-])c1ccccc1F`, the B-score result was “inactive”.

Consider `O=C(c1ccc(Cl)cc1)n1cnc2ccccc21`, for which the B-score entry was “inactive”.

Regarding `O=C1/C(=C\c2ccsc2)NC(=S)N1c1ccccc1`, the B-score entry was “inactive”.

Consider `COc1ccc(CNC(=O)COC(=O)/C=C/c2ccc(S(=O)(=O)N3CCOCC3)cc2)cc1`, for which the B-score result is “inactive”.

Take `O=C1CSC2=NCN(c3ccccc3)CN12`: the B-score result is “inactive”.

`CCC(C)N1C(=O)S/C(=C/c2ccc(Sc3nc4ccccc4[nH]3)o2)C1=O` (configuration not stated): the B-score entry is “inactive”.

Consider `CCOC(=O)/C=c1\s/c(=C\c2ccc(C#N)cc2)c(=O)n1CC(=O)Nc1cccc(C)c1C`, for which the B-score result was “inactive”.

`COc1cc(CNCCN(C)C)ccc1OCc1c(F)cccc1Cl`: the B-score was 12.5 (active).

Take `CCOC(=O)N1CCN(C(=O)CSc2nc(=O)n3cccc(C)c3n2)CC1`: the B-score result was “inactive”.

As to `CN(C)c1ccc(/C=C2\NC(=S)N(Cc3ccccc3)C2=O)cc1`, the B-score was 22.1 (active).

On to `COc1cc(/C=C2/SC(=S)N(Cc3ccccc3)C2=O)cc(OC)c1O`, for which the B-score entry is “inactive”.

With `CCOCCN(C=O)c1cccc(OC)c1`, the B-score result is “inactive”.

Regarding `Cc1cccc(CCNS(=O)(=O)c2ccc3c(c2)NC(=O)CO3)c1`, the B-score result is “inactive”.

Take `COc1cccc(OC)c1C(=O)Nc1c(C(=O)N2CCN(c3ccccn3)CC2)oc2ccccc12`: the B-score entry was “inactive”.

`Cc1ccc(CNC(=O)c2ccccc2CCc2ccccc2)cc1`: the B-score entry was “inactive”.

For `CCCCn1c(N)c(N(CCOC)C(=O)c2cccc(OCc3ccccc3)c2)c(=O)[nH]c1=O`, the B-score entry was “inactive”.

`CCOC(=O)c1sc2nc(C)[nH]c(=O)c2c1C`: the B-score result was “inactive”.

For `C=CCc1cc(S(=O)(=O)c2ccc(O)c(CC=C)c2)ccc1O`, the B-score result was “inactive”.

Take `COCCOC(=O)c1sc(=S)n(CCOC)c1N`: the B-score result is “inactive”.

For the molecule `Cc1cc(/C=N/n2cnnc2)c(C)n1-c1ccc2ncccc2c1`, the B-score result is “inactive”.

Regarding `CN(C)C(CNC(=O)c1ccc(S(=O)(=O)NCc2ccco2)cc1)c1ccccc1` (configuration not stated), the B-score entry was “inactive”.

Consider `CCc1ccc2nc(Nc3ncc(C(C)=O)c(C)n3)nc(C)c2c1`, for which the B-score entry was “inactive”.

For `O=C1C2C3C=CC(C4CC34)C2C(=O)N1/N=C/c1ccc(-c2ccccc2[N+](=O)[O-])o1` (configuration not stated), the B-score entry was “inactive”.

As to `Cc1cccc(NC(=O)C(C)N2C(=O)C3C4CC(C(Br)C4Br)C3C2=O)c1` (configuration not stated), the B-score result is “inactive”.

On to `CC(NCc1ccccc1OC1CCCC1)c1ccccc1` (configuration not stated), for which the B-score is 14.5 (active).

For the molecule `Nc1ccc(SCCN2C(=O)c3ccccc3C2=O)cc1`, the B-score result was “inactive”.

As for `COC(=O)c1ccc(NC(=O)CSc2nnc(CNc3ccc(OC)cc3)n2C)cc1`, the B-score entry was “inactive”.

As to `CCC1OC(c2ccc([N+](=O)[O-])cc2)=Nc2ccccc21` (configuration not stated), the B-score entry was “inactive”.

For the molecule `COc1ccc(CCC(=O)c2ccc(OC)cc2)cc1`, the B-score entry was “inactive”.

For `CCOc1ccc(CN(C)C(=O)c2ccc(=O)[nH]c2)cc1`, the B-score entry was “inactive”.

On to `Cc1cccc2[nH]c(CN(C)C(=O)C3CCC(=O)N(CCc4ccccc4)C3)nc12` (configuration not stated), for which the B-score entry is “inactive”.

Regarding `COc1ccc(NC(=O)CS(=O)(=O)c2ccccc2)cc1`, the B-score entry is “inactive”.

For the molecule `OCc1nc(CO)n(Cc2ccccc2)n1`, the B-score entry is “inactive”.

In the case of `CCOCCCN(C)C1CCN(C(=O)c2oc3ccccc3c2NC(=O)Cc2cccc([N+](=O)[O-])c2)CC1`, the B-score entry is “inactive”.

In the case of `Cc1nn(-c2ccccc2)c2sc(C(=O)N(Cc3ccco3)C(C)C(=O)NC(C)(C)C)cc12` (configuration not stated), the B-score result was “inactive”.

Take `CCOC(=O)c1nc(-c2ccc3c(c2)OCO3)[nH]c1C`: the B-score entry was “inactive”.

On to `CCOc1ccc(NC(=O)C2CCN(C(=O)N3CCOc4ccccc43)CC2)cc1`, for which the B-score result is “inactive”.

For `CCCCCCn1cc(C(=O)O)c(=O)c2cc(F)c(N3CCCCC3)cc21`, the B-score was 12.2 (active).

Regarding `Cc1nn(C)c(C)c1S(=O)(=O)N1CCC(CO)(Cc2ccc(Cl)cc2)CC1`, the B-score result was “inactive”.

`COc1ccccc1CN1CCNC(=O)C1CC(=O)N(C)CC1CCOCC1` (configuration not stated): the B-score result was “inactive”.

Turning to `Cc1ccc(Cl)cc1N1CCN(C(=O)c2cccc3c(=O)c(C)c(-c4ccccc4)oc23)CC1`, the B-score result is “inactive”.

With `CCOC(=O)N1CCC(O)(c2cc(C)c(C)cc2C)CC1`, the B-score entry is “inactive”.

On to `CCOC(=O)CSC1=N/C(=C/c2ccc(-n3cncn3)cc2)C(=O)N1C(C)=O`, for which the B-score result is “inactive”.

As for `O=C(Nc1ccc(N2CCCC2=O)cc1)c1cncc(Br)c1`, the B-score result is “inactive”.

Regarding `CC(C)(C)NC(=O)C(=O)NCc1ccncc1`, the B-score result is “inactive”.

On to `CCC(C(=O)OCC(=O)Nc1ccccc1-c1ccccc1)c1ccccc1` (configuration not stated), for which the B-score entry is “inactive”.

Regarding `CCOc1ccc(-c2c(C)n([O-])c3c([n+]2=O)CCCC3)cc1`, the B-score result is “inactive”.

As for `COc1ccc(-n2cc(-c3ccccc3)c3c(=S)nc[nH]c32)cc1`, the B-score result is “inactive”.

As for `O=C(CCN1C(=O)C2CCCCC2C1=O)Nc1ccc(OC(F)F)cc1` (configuration not stated), the B-score entry was “inactive”.

As for `CCOC(=O)c1sc2nc(CSCC(=O)OCc3ccc(C(=O)OC)o3)[nH]c(=O)c2c1C`, the B-score is 18.9 (active).

For the molecule `CCc1ccccc1OCC(=O)Nc1ccc2c(c1)OCCO2`, the B-score entry was “inactive”.

For the molecule `Nc1[nH][nH]c(=O)c1N=Nc1ccc2c(c1)OCO2`, the B-score result was “inactive”.

As to `CC1(C)OC(=O)C(=CSc2ccc(C(C)(C)C)cc2)C(=O)O1`, the B-score entry is “inactive”.

For `COc1ccccc1N1CCN(C(=O)c2ccc(NC3=NC4CS(=O)(=O)CC4S3)cc2)CC1` (configuration not stated), the B-score entry was “inactive”.

In the case of `O=C(NNc1ccccc1Cl)C(O)(c1cccc(C(F)(F)F)c1)c1cccc(C(F)(F)F)c1`, the B-score result is “inactive”.

Take `[O-][n+]1onc2c1CCc1[nH]c(-c3ccccc3)nc1-2`: the B-score result is “inactive”.

For the molecule `CCOC(CNC(=O)C(=O)NCC(c1ccco1)N1CCN(c2ccc(OC)cc2)CC1)OCC` (configuration not stated), the B-score result was “inactive”.

Regarding `CCn1cc(C(=O)N2CC=C(c3ccccc3)CC2)c(=O)c2ccc(C)nc21`, the B-score entry is “inactive”.

As to `CCO[C@@H]1OC(C(=O)NC2CC2)=C[C@H](C)[C@H]1CCCO`, the B-score result is “inactive”.

As to `CC(O)c1ccc(OCCN(C)c2ccccn2)cc1` (configuration not stated), the B-score entry is “inactive”.

For `CCCCn1c(O)c(N=NC(=O)Cn2c(C(F)(F)F)nc3ccccc32)c2ccccc21`, the B-score result was “inactive”.

With `O=C(COc1ccccc1)Nc1nonc1NC(=O)COc1ccccc1`, the B-score result is “inactive”.

As to `Cc1nnc(NC(=O)Cn2c(=O)sc3ccccc32)s1`, the B-score result was “inactive”.

For `O=C(COc1ccc2ccc(=O)oc2c1)NCC(O)c1ccccc1` (configuration not stated), the B-score entry is “inactive”.

With `O=c1c2ccccc2cnn1Cc1n[nH]c(=S)n1-c1ccccc1F`, the B-score entry is “inactive”.

For the molecule `COc1cccc(-c2cccc(NC(=O)C3CCN(C4CCC4)CC3)c2)c1`, the B-score result is “inactive”.

In the case of `CC(C)(C)n1nnnc1C(c1ccccc1F)N1CCN(C(=O)c2ccco2)CC1` (configuration not stated), the B-score result is “inactive”.
